Bioassay records as filed in PubChem BioAssay.
HCMV inh = human cytomegalovirus inhibition. 4.5% of 410,000 active. AID 1259415. HFF cells, HCMV-luciferase reporter, 72 h; active compounds read low. activity change, negative = inhibition, % at 57.5 µM; in the data active means activity change below about -60%; inconclusive means no clear call, values can overlap the other calls; inactive means above about -39%
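After 16 h attachment at 37C, HFF cells received test compound and HCMV-luciferase (1 PFU/cell); reporter luminescence read 72 h later, data normalized against buffer-only and known inhibitor Salinomycin.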
Pf growth 96h = P. falciparum growth inhibition at 96 hours; P. falciparum luciferase reporter growth, 96 h; Potency, µM (series often up to 28.7 µM), actives largely listed as inhibitors; 6.9% of 320,000 active
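Luminescence readout: decreased luciferase signal marks inhibited growth of reporter-expressing P. falciparum in infected red cells (2% hematocrit, 0.05% parasitemia final), exposed to compound two generations (96 h, 37 C, 5% CO2).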
Pf growth 48h = inhibits P. falciparum growth in the first generation, 48 h; P. falciparum luciferase growth in erythrocytes, 48 h; Potency, µM (doses to about 28.7 µM), usual class: inhibitors; 5.9% of 310,000 active; AID 504832
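First compound was added to culture medium, then infected red cells at 0.1% parasitemia and 2% hematocrit (final). After incubation at 37 C under 5% CO2, luciferase detection reagent was dispensed and light output recorded.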
Sm TGR block = inhibitors of Schistosoma mansoni thioredoxin glutathione reductase. Q962Y6. purified TGR, DTNB reduction, TNB absorbance 405 nm. Potency, µM (series often up to 114 µM), most hits filed as inhibitors. 3% of 360,000 active. AID 485364; further: nearly all actives have a fitted effect of over 60% in size
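TGR 20 nM + NADPH 100 uM (dispensed conc.), cpd preinc 15 min RT; start with NADPH (500 uM addition) then DTNB (15 mM addition). Kinetic TNB absorbance, 405 nm filter. Four-parameter Hill fit across titration.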
Giardia FBPA inh = inhibitors of Giardia lamblia fructose-1,6-bisphosphate aldolase | purified Giardia FBPA | Potency, µM (titrated, usually from 59.6 µM), usual class: inhibitors | 0.71% of 290,000 active | AID 2451; further: nearly all actives have a fitted effect of over 55% in size
Target sequence (A8B2U2 whole entry, looked up): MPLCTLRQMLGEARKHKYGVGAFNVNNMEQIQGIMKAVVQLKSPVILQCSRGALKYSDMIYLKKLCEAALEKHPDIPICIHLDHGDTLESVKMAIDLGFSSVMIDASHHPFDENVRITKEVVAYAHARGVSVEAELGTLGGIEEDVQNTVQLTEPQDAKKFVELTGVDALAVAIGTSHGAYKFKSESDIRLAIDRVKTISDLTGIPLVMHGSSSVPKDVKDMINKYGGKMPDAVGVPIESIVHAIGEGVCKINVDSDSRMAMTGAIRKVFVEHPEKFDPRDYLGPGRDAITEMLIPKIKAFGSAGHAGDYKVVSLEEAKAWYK
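40 nM FBPA preincubated 10 min at RT with compound (up to 57.5 uM final), then substrate plus GAPDH/TPI/NAD/arsenate coupling and diaphorase/resazurin added. Fluorescence read after 20 min at RT, 525/598 nm.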
A number is an active result; – = inactive; ? = inconclusive; · = not tested or not shown. Hits are enriched below; roughly 14% of the tested compounds scored in any of these assays. Unless noted, the call rests on the fitted dose curve; in most records, active means well fitted curve in the direction sought with a large enough effect; inconclusive means small, poorly fitted or top-dose-only effect, or another doubt; inactive means no such curve, though single readings can be large; an effect the other way counts as inactive or inconclusive.

SMILES	HCMV inh	Pf growth 96h	Pf growth 48h	Sm TGR block	Giardia FBPA inh
COc1ccc(NC(=O)Nc2nnc(Cc3ccc(OC)c(OC)c3)s2)cc1	–	12µM	–	–	–
CCOc1ccc(C2c3cc(OCC)c(OCC)cc3CC(=O)N2c2ccc(C(=O)O)cc2)cc1OCC (stereo not given)	–	·	·	–	·
COc1ccc(Cc2nnc(NC(=O)Nc3ccccc3F)s2)cc1OC	–	12µM	?	–	–
CCOC(=O)c1cnc(SSc2ncc(C(=O)OCC)c(N)n2)nc1N	–	?	–	50µM	–
Cc1nn(CC(=O)Nc2ccc(C(=O)N3CCCC3)cc2)c(=O)c2ccccc12	–	9.3µM	–	–	–
Cc1cccc(N2CCN(C3(c4ccccc4)C(=O)c4ccccc4C3=O)CC2C)c1 (stereo not given)	–	·	·	–	·
COc1c(-c2ccc(O)c(O)c2)oc2cc(O)cc(O)c2c1=O	–	–	–	28µM	–
C[C@@H]1C=CC(=O)O[C@@H]1c1ccc(Cl)cc1	-92	?	?	–	–
O=c1ccn(Cc2ccccc2)c2ccccc12	–	?	–	–	–
OCCC1CN(Cc2c(F)cccc2Cl)CCN1C1CCCCC1 (stereo not given)	–	?	–	–	–
CN(C(=O)Oc1cccc2cccnc12)c1ccccc1	–	?	–	–	–
CCC(=Nc1ccc(OC)cc1OC)c1c(O)n(C2CCCCC2)c(=O)[nH]c1=O	–	?	7.4µM	–	–
Cc1cc(=O)n2nc(N3CCC(C(=O)NCc4ccc(F)cc4)CC3)sc2n1	–	?	–	–	·
CN1CCN(CCOC2c3ccccc3CSc3ccc(Cl)cc32)CC1 (stereo not given)	–	10µM	?	–	–
Cc1ccc(C2(C)NC(=O)N(CC(=O)Nc3cc(S(=O)(=O)N4CCCCC4)ccc3OC(C)C)C2=O)cc1 (stereo not given)	?	?	?	–	·
O=C(Nc1cc(S(=O)(=O)N2CCOCC2)ccc1N1CCOCC1)c1cccc(Cl)c1	–	·	·	·	·
O=C(Nc1nnc(Cc2ccc(F)cc2)s1)Nc1ccccc1F	–	12µM	–	–	–
Cc1ccc(-c2csc(NC(=O)CSc3nnc4c(n3)[nH]c3ccccc34)n2)cc1	–	–	?	–	–
COC(=O)C1=CN(C(C)C)C=C(C(=O)OC)C1c1cc(Br)c(OC)c(OC)c1	–	7.4µM	4.7µM	–	–
CCOc1[nH]n(-c2ccccc2)c(=O)c1C=Nc1ccc(C)cc1	–	–	–	–	–
CC(C)(C)C1CCc2c(sc(NC(=O)Cn3nnc(-c4ccccc4F)n3)c2C#N)C1 (stereo not given)	–	·	·	–	·
COc1cc([N+](=O)[O-])c2nccnc2c1	–	9.28µM	–	–	–
CCN(CC)CCNC(=O)c1ccc(NC(=O)c2cn(-c3ccccc3)nc2-c2cccs2)cc1	-98	?	12µM	–	–
N#CCC(=O)Nc1ccc(C(=O)OCC(=O)N(C2CCCCC2)C2CCCCC2)cc1	–	?	12µM	–	–
O=c1[nH]ncc2c3ccccc3n(Cc3ccc(F)cc3)c12	?	–	3.29µM	–	–
SMILES	HCMV inh	Pf growth 96h	Pf growth 48h	Sm TGR block	Giardia FBPA inh
CCOC(=O)c1c(C)n(Cc2ccco2)c2ccc(OC)cc12	–	·	–	?	–
COc1ccc(/[N+]([O-])=C/c2ccoc2)cc1	–	–	–	5.01µM	·
Cc1ccc(C)c(S(=O)(=O)NCC(c2ccco2)S(=O)(=O)c2ccc(F)cc2)c1 (stereo not given)	–	·	·	0.35µM	·
Clc1ccc([C@H](Cn2ccnc2)OCc2c(Cl)cccc2Cl)c(Cl)c1	·	2.03µM	6.42µM	·	–
Cc1ccc(SC(c2ccc(C)cc2)C(Cn2cncn2)C(=O)c2ccccc2)cc1 (stereo not given)	–	?	·	–	–
COc1ccc(-c2cn[nH]c2-c2ccc(OCc3ccccc3)cc2O)cc1OC	–	–	8.28µM	–	–
CC(OC(=O)/C=C/c1cccs1)C(=O)NC1CCCCC1C (stereo not given)	–	–	–	?	·
CCN(CC)C(=O)Cn1c(=O)nc(-c2ccccc2F)c2cc(Cl)ccc21	–	·	·	–	·
COc1ccc(C2=COc3ccccc3C(=O)N2)cc1	?	–	–	–	–
COc1ccc(-n2nnnc2/C=C/Nc2cc(C(F)(F)F)ccc2OC)cc1	–	?	?	–	–
O=C(c1cc(-c2ccccc2)nc2ccccc12)N1CCCc2ccccc21	-63	?	2.9µM	–	–
COc1ccc(N(C(=O)c2cnccn2)C(C(=O)NCc2ccccc2)c2ccc(O)cc2)cc1 (stereo not given)	–	–	–	28µM	–
COC(=O)C1=C(c2ccc(-c3ccccc3)c(F)c2)C[C@@H]2CC[C@H]1N2C(=O)NCC1CC1	–	?	4.7µM	–	·
CCOc1ccc2nc(NC(=O)Nc3ccccc3)sc2c1	–	–	·	–	–
COc1ccc(NC(=O)C(C)N=C2NS(=O)(=O)c3ccccc32)cc1S(N)(=O)=O (stereo not given)	–	–	–	–	·
O=C(Nc1nc2c(F)cccc2s1)c1ccc(S(=O)(=O)N2CCCc3ccccc32)cc1	–	·	·	–	·
Cc1ccc(NC(=O)c2cccc3c2C(=O)N(C2CCCCC2)C3)cc1	–	12µM	–	–	–
Cc1ccc(-n2c(C)cc3c2CCCC3=O)cc1	–	–	10µM	–	–
CCc1cccc(NC(=S)N(CCCN2CCOCC2)C(C)c2cc3cccc(OC)c3o2)c1 (stereo not given)	–	–	?	–	–
O=C(c1ccc2c(c1)N(Cc1ccc(F)cc1)C(=O)c1ccccc1S2(=O)=O)N1CCCC1	–	·	·	–	·
OCCC1CN(Cc2ccsc2)CCN1C1CCCC1 (stereo not given)	–	?	–	–	–
O=C1c2ccccc2C(=O)N1CCCCSc1nnc2ccccn12	–	?	13µM	–	–
CCCCNC(=O)c1c(CSc2ccc(Cl)cc2)noc1C(=O)NCCC	–	?	–	–	·
Cc1cccc(NC(=O)CC23CC4CC(C2)CC(n2nnc(C)n2)(C4)C3)c1	–	13µM	?	–	–
Clc1ccc(-c2nc3ncccn3c2Nc2ccc3c(c2)OCO3)cc1	–	4.15µM	4.15µM	–	–
SMILES	HCMV inh	Pf growth 96h	Pf growth 48h	Sm TGR block	Giardia FBPA inh
COc1cc(CN(CCc2c(C)[nH]c3ccc(C)cc23)C(=S)NC(C)(C)C)cc(OC)c1OC	–	2.62µM	?	–	–
COc1cc(Br)cc(CN2CCN(C)CC2)c1O	–	–	–	–	–
CC(C)(C)c1ccc(OCCNCc2ccccc2)cc1	–	–	–	–	?
C#Cc1cccc(C(=O)N2CCCC(C(=O)c3ccc(OC)cc3C)C2)c1 (stereo not given)	–	13µM	–	–	·
O=S(=O)(c1ccccc1F)N1CCN(CCc2ccccc2)CC1	-72	–	–	–	–
CCC(Sc1ccc2nnc(-c3ccc(F)cc3)n2n1)C(=O)OC (stereo not given)	-93.0	–	?	–	–
COc1ccc(N2Cc3ccccc3C2)cc1Cl	–	–	?	32µM	–
